Structures are written as SMILES. Active and inactive are the calls of the source. Unless noted, no stated cut-off is given here; in the data, active means inhibition above about 30%; inactive means the rest.

The first assay in a line: 384-well plate pilot, post-Golgi transport modulator project, inhibition of yeast transport mutant growth (AID 636; in the data active means inhibition above about 31%). The settings on record: absorbance 615 nm, about 18 h, hits give high values.
Turning to `CC(C)(C)OC(=O)N1CCC(C(=O)N2CCCCCC2)CC1`, the inhibition is -1.71% (inactive).
The same measure, in the same setting: then `CC(NO)C(C)(C)NO` (centres undefined), with -2.67% (inactive).
Same read-out and setting: then `CCn1c(=O)cc(OCC(=O)Nc2cc(C)ccn2)c2ccccc21`, with -2.89% (inactive); and `CCC(=O)N1CCc2cc(S(=O)(=O)CCC(=O)Nc3ccc(C)c(F)c3)ccc21`, with -4% (inactive).
Same read-out and setting: then `CCN(CC)S(=O)(=O)N1CCC(C(=O)NC2CCCc3ccccc32)CC1` (centres undefined), with 5.45% (inactive); and `O=C(CN1C(=O)c2cccc3cccc1c23)N1CCN(c2ccccc2)CC1`, with 1.49% (inactive); and `CC(C)CCn1c(=O)c2ccccc2n2c(CN(C)Cc3ccccc3)nnc12`, with -6.08% (inactive).
As for `C=CCn1c(SCC(=O)NC23CC4CC(CC(C4)C2)C3)nc(O)cc1=O`, the inhibition is -1.18% (inactive).
The same measure, in the same setting: the value for `Nc1nnc(C(=O)c2ccccc2N)s1` was -1.04% (inactive); that for `COc1ccc(CCNC(=O)C2CC(=O)N(c3ccccc3)C2)cc1OC` (centres undefined) was -2.47% (inactive); that for `O=C(NCc1nnc(SCC(=O)N2CCCCCC2)o1)c1ccco1` was -4.27% (inactive).
On the same count and under the same terms, the value for `COc1ccc(CNc2nc(NCc3ccc(OC)cc3)n(S(C)(=O)=O)n2)cc1` was 0% (inactive); that for `CCCCc1c(O)nc(SCCN(C)C)n(-c2ccccc2)c1=O` was -1.18% (inactive); that for `COc1ccc(C(=O)OC(COc2ccccc2)Cn2ccnc2)cc1` (centres undefined) was 100% (active).
On the same count and under the same terms, the value for `O=S1(=O)CC(N2CCOCC2)c2ccccc21` (centres undefined) was 0.27% (inactive); that for `CN(C)C(=O)N1CCCC(C(=O)NCc2ccccc2)C1` (centres undefined) was 1.92% (inactive); that for `O=C(NCc1ccco1)c1cnc2n(c1=O)CCS2` was 0.78% (inactive).
Take `C#CC(CO)N(CCN(Cc1ccccc1)C(C#C)CO)Cc1ccccc1` (centres undefined): the inhibition was -7.16% (inactive).
Same read-out and setting: the value for `COC(=O)c1ccccc1NC(=O)C1CC(=O)N(c2ccc(F)cc2)C1` (centres undefined) was -6.4% (inactive); that for `Cc1noc(NS(=O)(=O)c2ccc(N3C(=O)c4ccccc4C3=O)cc2)c1C` was -3.47% (inactive); that for `CCn1c(SCC(=O)c2ccc(F)cc2)nnc1-c1ccoc1C` was -6.1% (inactive).
Still for that read-out and setting: the value for `CCC(C)(C(=O)NC1CCCCC1)N(Cc1ccco1)C(=O)c1ccc2c(c1)OCO2` (centres undefined) was -1.82% (inactive).
On the same count and under the same terms, then `CC(=O)c1cc(C#N)c(SCC(=O)OC(C)C)nc1C`, with -7.03% (inactive).
Turning to `CCOC(=O)c1c(C)[nH]c(C=Nc2ccccc2)c1O`, the inhibition was -4.13% (inactive).

Another assay is described as follows: growth suppression of yeast trafficking mutant, preliminary HTS, modulators of trafficking downstream of Golgi apparatus project, 1536-format plate, OD 615 nm (AID 637). Conditions: yeast transport mutant growth, absorbance 615 nm, 18 h; hits give high values.
Take `CCOC(=O)C(NC(C)=O)(NS(=O)(=O)c1ccccc1)C(F)(F)F` (centres undefined): the inhibition is 1.59% (inactive).
Still for that read-out and setting: the value for `N#Cc1c(/N=C/c2ccco2)sc2c1CCC2` was 11.2% (inactive); that for `c1ccc(-c2noc(C34CC5CC(CC(C5)C3)C4)n2)nc1` was 2.13% (inactive); that for `COc1cc(S(=O)(=O)N2CCOCC2)ccc1NC(=O)COC(=O)C12CC3CC(CC(C3)C1)C2` was -11.7% (inactive).
Still for that read-out and setting: then `Cc1cc(C)n(-c2nc3c(c(=O)n(Cc4ccc(Cl)c(Cl)c4)c(=O)n3C)n2C)n1`, with -3.65% (inactive).
Same read-out and setting: the value for `O=C(CCN1C(=O)COc2ccccc21)NCCCN1CCN(c2ccccc2F)CC1` was -2.5% (inactive); that for `CC(=O)c1cc(F)c(N2CCN(C(=O)Cc3ccccc3)CC2)cc1C` was -4.35% (inactive); that for `COc1ccc(-n2nnnc2-c2cccc(OC)c2)cc1` was -1% (inactive).
For `COc1ccc(OC)c(Nc2cc(-c3ccccc3)nc(N)n2)c1`, the inhibition is -5.09% (inactive).
Same read-out and setting: the value for `Cc1ccc(-c2csc3ncn(-n4c(C)ccc4C)c(=O)c23)o1` was -5.57% (inactive); that for `O=C(CN1C(=O)CCSc2ccccc21)Nc1ccccc1` was -7.78% (inactive).
The same measure, in the same setting: the value for `CC(=O)Nc1ccc(S(=O)(=O)Nc2nc3ccccc3nc2N2CCCC2)cc1` was 3.61% (inactive).
For `CC(=O)c1cnc2cc(-c3ccccc3)nn2c1C`, the inhibition is -10.7% (inactive).
As to `Nc1cc(C(=O)O)ccc1Nc1ccc(F)c(F)c1`, the inhibition is 4.75% (inactive).
Still for that read-out and setting: the value for `O=C(NCc1cccnc1)c1cn(CCc2ccccc2)nn1` was 4.33% (inactive).
Still for that read-out and setting: then `COc1ccc(-n2c(SCc3ccc(C#N)cc3)nnc2-c2ccccn2)cc1`, with -5.56% (inactive).
Consider `CC(C)(C)OC(=O)N1CCC(C(=O)N2CCCCCC2)CC1`, for which the inhibition was -6.36% (inactive).
Same read-out and setting: the value for `CC(NO)C(C)(C)NO` (centres undefined) was 12.1% (inactive).
Same read-out and setting: the value for `CCn1c(=O)cc(OCC(=O)Nc2cc(C)ccn2)c2ccccc21` was -0.55% (inactive).
Same read-out and setting: then `CCC(=O)N1CCc2cc(S(=O)(=O)CCC(=O)Nc3ccc(C)c(F)c3)ccc21`, with 1.8% (inactive); and `CCN(CC)S(=O)(=O)N1CCC(C(=O)NC2CCCc3ccccc32)CC1` (centres undefined), with -4.26% (inactive).
`O=C(CN1C(=O)c2cccc3cccc1c23)N1CCN(c2ccccc2)CC1`: the inhibition was -1.5% (inactive).
The same measure, in the same setting: then `CC(C)CCn1c(=O)c2ccccc2n2c(CN(C)Cc3ccccc3)nnc12`, with 11.3% (inactive).
On the same count and under the same terms, the value for `C=CCn1c(SCC(=O)NC23CC4CC(CC(C4)C2)C3)nc(O)cc1=O` was -0.48% (inactive); that for `Nc1nnc(C(=O)c2ccccc2N)s1` was 3.93% (inactive); that for `COc1ccc(CCNC(=O)C2CC(=O)N(c3ccccc3)C2)cc1OC` (centres undefined) was -1.8% (inactive).
Same read-out and setting: the value for `O=C(NCc1nnc(SCC(=O)N2CCCCCC2)o1)c1ccco1` was -0.48% (inactive); that for `COc1ccc(CNc2nc(NCc3ccc(OC)cc3)n(S(C)(=O)=O)n2)cc1` was 0.82% (inactive).
With `CCCCc1c(O)nc(SCCN(C)C)n(-c2ccccc2)c1=O`, the inhibition is 2.62% (inactive).
As for `COc1ccc(C(=O)OC(COc2ccccc2)Cn2ccnc2)cc1` (centres undefined), the inhibition was 95.5% (active).
Same read-out and setting: the value for `O=S1(=O)CC(N2CCOCC2)c2ccccc21` (centres undefined) was -9.52% (inactive).
On the same count and under the same terms, the value for `CN(C)C(=O)N1CCCC(C(=O)NCc2ccccc2)C1` (centres undefined) was 4.5% (inactive); that for `O=C(NCc1ccco1)c1cnc2n(c1=O)CCS2` was -1.48% (inactive); that for `C#CC(CO)N(CCN(Cc1ccccc1)C(C#C)CO)Cc1ccccc1` (centres undefined) was 1.5% (inactive).
As for `COC(=O)c1ccccc1NC(=O)C1CC(=O)N(c2ccc(F)cc2)C1` (centres undefined), the inhibition was 2.13% (inactive).
Same read-out and setting: the value for `Cc1noc(NS(=O)(=O)c2ccc(N3C(=O)c4ccccc4C3=O)cc2)c1C` was 2.58% (inactive); that for `CCn1c(SCC(=O)c2ccc(F)cc2)nnc1-c1ccoc1C` was -0.95% (inactive).
The same measure, in the same setting: then `CCC(C)(C(=O)NC1CCCCC1)N(Cc1ccco1)C(=O)c1ccc2c(c1)OCO2` (centres undefined), with -7.05% (inactive); and `CC(=O)c1cc(C#N)c(SCC(=O)OC(C)C)nc1C`, with 5.67% (inactive).
As for `CCOC(=O)c1c(C)[nH]c(C=Nc2ccccc2)c1O`, the inhibition is 11.4% (inactive).

By inhibition is commonly meant the relative decrease from the control value, in per cent.

The values above are taken from PubChem BioAssay.
